Rows were chosen to be rich in hits. Some 10% of all compounds tested hit in one or more screens of this group.
SARS PLP yeast = SARS-CoV PLP inhibition in yeast; S. cerevisiae expressing SARS-CoV PLpro, growth rescue; Potency, µM (doses to about 32.9 µM), without a hit: at the highest dose activity, positive = growth rescue, most hits filed as activators; hit rate 0.19% among 330,000; further: 0% is about no effect; nearly all actives have a fitted effect of over 55% in size
Pf growth 96h = inhibits malaria parasite growth, 96 h; P. falciparum luciferase reporter growth, 96 h; Potency, µM (top dose mostly 28.7 µM), for inactives: at the highest dose activity change, negative = inhibition, usual class: inhibitors; hit rate 6.9% among 320,000; active means well fitted inhibition curve with a large enough effect; inconclusive means small, poorly fitted or top-dose-only effect, or another doubt; inactive means no such curve, though single readings can be large or run the other way; further: on the % scale 0 is the no-effect control and ±100 the full control effect
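Plates of compound plus infected erythrocytes (2% hematocrit, 0.05% parasitemia final) incubate 96 hours, 37 C, 5% CO2. Detection reagent added; reduced luminescence from the parasites' luciferase reporter flags inhibition.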
NS1 function inh = blocks influenza NS1 protein function | Potency, µM (doses to about 46.1 µM), without a hit: top-dose activity, positive = more growth | hit rate 0.4% among 270,000 | AID 2326; further: actives are rising curves; nearly all actives have a fitted effect of over 50% in size
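Read-out: OD600 growth recovery of NS1-expressing budding yeast. Cells grown overnight at 30C in -URA glucose medium, washed, resuspended and diluted 1:100 in 2% galactose assay medium, pH 6.0. Same strain lacking NS1 served as positive control.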
Pf growth 48h = P. falciparum growth inhibition at 48 hours (one generation); P. falciparum luciferase growth in erythrocytes, 48 h; hit rate 5.9% among 310,000; Potency, µM (series often up to 28.7 µM), for inactives: at the top dose activity change, negative = inhibition, most hits filed as inhibitors; active means well fitted inhibition curve with a large enough effect; inconclusive means small, poorly fitted or top-dose-only effect, or another doubt; inactive means no such curve, though single readings can be large or run the other way; further: on the % scale 0 is the no-effect control and ±100 the full control effect
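Parasite viability was followed by luminescence of a genomically integrated firefly luciferase. Cultures held 0.1% parasitemia at 2% hematocrit (final), incubated under 5% CO2 at 37 C.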
An asterisk follows results filed as active; ? = inconclusive; · = no result given; [ ] = dose if it differs, or a comment. Unless noted, the call rests on the fitted dose curve. Potency means the concentration at half of the fitted maximal effect.

SMILES	SARS PLP yeast	Pf growth 96h	NS1 function inh	Pf growth 48h
CC(C)(O)C(Cl)(Cl)Cl	·	1.7µM*	·	2.7µM*
COCCn1c(SCc2ccc(F)cc2)nc2c1c(=O)[nH]c(=O)n2C	5%	13µM*	17%	-13%
Oc1ccc(/C=N\Nc2nncc(-c3ccccc3)n2)cc1	4%	2.3µM*	5%	?
CCOC(=O)C1CCN(C2=C(NS(=O)(=O)c3ccc(Br)cc3)C(=O)c3ccccc3C2=O)CC1	-3%	?	25%	?
COc1cccc(N2C(=O)C3NN=C(C(=O)CN4C(=O)c5ccccc5C4=O)C3C2=O)c1 (stereo not drawn)	0%	18%	-1%	-7%
COc1ccccc1NS(=O)(=O)c1cc(NC(=O)/C=C/c2cccs2)ccc1N1CCOCC1	9%	?	14µM*	12µM*
Cc1cc(C)nc(N2CCC(C(=O)NCc3cccc(C(F)(F)F)c3)CC2)n1	3%	2.1µM*	7%	2%
CCN(CC)CCN(C(=O)CCS(=O)(=O)c1ccccc1)c1nc2cc3c(cc2s1)OCO3	-3%	23%	1%	-2%
Cc1cc(NC(=O)CCN2C(=O)/C(=C\c3ccccc3Cl)SC2=S)no1	-1%	0.033µM*	·	22%
CCCNC(=O)C1CCN(c2ccc(S(=O)(=O)N3CCOCC3)cc2Cl)CC1	-19%	?	-2%	13µM*
Cc1[nH]n(-c2ccc(Cl)c(Cl)c2)c(=O)c1CCO	0%	?	4%	?
CCOC(=O)N1CCN(C(=O)c2oc3ccc(S(=O)(=O)N(CC)CC)cc3c2C)CC1	1%	-10%	-6%	5.2µM*
COc1cccc(Oc2cn[nH]c2-c2ccc(OC)cc2O)c1	-42%	·	-132%	8.3µM*
CCc1ccc(S(=O)(=O)Nc2cc(SCC(=O)O)c(O)c3ccccc23)cc1	-6%	?	-10%	7.4µM*
CCN(CC)S(=O)(=O)c1ccc2c(c1)nc(CCC(=O)Nc1ccc3c(c1)OCO3)n2C	0%	9.3µM*	8%	?
CCC(Cc1ccccc1)NC(=O)C1CCN(c2nn3c(=O)cc(C)nc3s2)CC1 (stereo not drawn)	4%	10µM*	18%	-25%
O=C(CCN1C(=O)/C(=C\c2cccs2)SC1=S)Nc1ccc(C(=O)O)cc1	16%	?	7%	-2%
COc1ccccc1/C=C/C(=O)OCC(=O)N1CCN(S(=O)(=O)c2ccc(C)cc2C)CC1	-3%	-31%	·	?
CC1(C)C=Cc2c(c3c(c4c(=O)c(-c5ccc(O)cc5)coc24)OC(C)(C)CC3)O1	-6%	9.3µM*	5%	?
COc1ccc(C2C(C(=O)c3cccs3)=C(O)C(=O)N2CCN2CCOCC2)c(OC)c1 (stereo not drawn)	0%	9%	0%	16%
O=C(O)CC[C@@H](C(=O)O)N1C(=O)[C@@H]2[C@@H]3CC[C@H](C3)[C@@H]2C1=O	·	·	-1%	·
O=C(CN1CCN(Cc2ccccc2)CC1)Nc1ccc([N+](=O)[O-])cc1C(=O)Nc1ccccc1F	-17%	?	-7%	10µM*
COc1ccc(CC(=O)Oc2ccc(F)cc2)cc1	-14%	-6%	-5%	10%
COc1cccc(CNC(=O)C(C)n2ccc3cc(S(=O)(=O)N4CCCCCC4)ccc32)c1 (stereo not drawn)	2%	?	8%	7.4µM*
COc1ccc(CCN(C)c2ccc(S(=O)(=O)N3CCCC3)cn2)cc1OC	0%	21%[5.75 µM]	·	?
SMILES	SARS PLP yeast	Pf growth 96h	NS1 function inh	Pf growth 48h
Cc1cccc2sc(N(CCN(C)C)C(=O)C3CCN(S(=O)(=O)c4cccs4)CC3)nc12	0%	?	·	12µM*
CN1C(=O)C2(c3ccccc31)N(C)CC(c1ccccc1)C21SC(=S)N(Cc2ccco2)C1=O (stereo not drawn)	-18%	15µM*	3%	1.3µM*
COc1ccc(C2CC(c3ccccc3)=NN2S(=O)(=O)c2ccc(C)cc2)c(OC)c1 (stereo not drawn)	-9%	12µM*	?	?
C/C(N)=C(/C#N)C(=O)CSc1nnc(Nc2c(C)cccc2C)s1	20%	12µM*	?	?
CCN(CC(=O)N1CCOCC1)S(=O)(=O)c1cc(Cl)ccc1Cl	-1%	-5%	-2%	-12%
CCCCCCn1nc(C(=O)OCC(=O)c2c(N)n(C)c(=O)n(C)c2=O)c2ccccc2c1=O	0%	13µM*	·	12µM*
COc1ccc(O)c(/C=C(\C#N)C(=O)Nc2ccccn2)c1	1%	40%	-5%	31%
Cc1ccc(/C=C/C(=O)c2ccccc2)cc1	26%	41%	-46%	·
COc1ccc(Cl)cc1N1C(=O)CN(Cc2cc(OC)c(OC)c(OC)c2)C1=S	0%	37%	-13%	3.3µM*
COc1ccccc1C(=O)NCCC(=O)N1CCN(S(=O)(=O)c2cccc(Cl)c2)CC1	1%	?	·	?
O=C(Nc1ccc(Cl)c([N+](=O)[O-])c1)c1ccc(NCCCN2CCOCC2)c([N+](=O)[O-])c1	4%	?	9%	15µM*
COc1ccc(C2C(C#N)=C3NC(=O)c4c(sc5c4CCCCC5)N3C3=C2C(=O)CC(C)(C)C3)cc1 (stereo not drawn)	1%	?	?	?
CC1(C)N=C(N)NC(Nc2cccc(Br)c2)=N1	7%	1.2µM*	-5%	·
NC(=O)c1ccc(NC(=O)COC(=O)c2cccc(Oc3ccccc3)c2)cc1	0%	20%	13%	6%
CCOc1ccc(/C=N/Nc2nc(=O)[nH]nc2C)cc1OC	-8%	?	·	?
O=C(Cc1ccc(F)cc1)Nc1nccs1	-2%	?	22%	?
Cc1cccc(C)c1Nc1nnc(SCc2cn3cccc(C)c3n2)s1	-10%	10µM*	-12%	?
COc1ccc(-c2cc3ccc(OC(C)C(=O)O)cc3oc2=O)cc1 (stereo not drawn)	·	?	20%	144%
COc1ccc(OC)c(C2C(C(=O)O)c3ccccc3C(=O)N2C)c1 (stereo not drawn)	-4%	9%	5%	0%
COc1ccc(CSc2nc(C)cc(=O)[nH]2)cc1	6%	4.7µM*	-6%	0%
CN1[C@@H]2CC[C@H]1CC(OC1c3ccccc3CCc3ccccc31)C2 (stereo partly drawn)	·	?	·	4.7µM*
CC(C)=CCN1CCN(Cc2cnc(C)s2)CC1CCO (stereo not drawn)	-2%	?	-7%	20%
CC(=O)c1cccc(OCC(=O)Nc2cc(Cl)ccc2-n2cncn2)c1	2%	38%	·	64%
Cc1ccc(N(CC(=O)Nc2ccccc2-c2ccccc2)S(=O)(=O)c2ccccc2)c(C)c1	-9%	?	?	12µM*
CCCCn1c(N)c(N(CCC(C)C)C(=O)c2ccc([N+](=O)[O-])s2)c(=O)[nH]c1=O	-4%	?	·	9.3µM*
CC(=O)c1ccc(N2C(=O)[C@@H]3C(C(=O)CCN4C(=O)c5ccccc5C4=O)=NN[C@@H]3C2=O)cc1	14%	2.3µM*	?	-2%
COc1ccc(C(=O)N2CCN(c3ccccc3)CC2)cc1S(=O)(=O)N1CCOCC1	0%	3%	3%	5%
Cc1cc(C)c(S(=O)(=O)N2CCOC2CNC(=O)C(=O)NCc2ccncc2)c(C)c1 (stereo not drawn)	1%	0%	5%	2%
COC(=O)c1ccc(C2c3[nH]c4ccccc4c3C[C@H]3C(=O)N(C4CC4)CC(=O)N23)cc1 (stereo partly drawn)	0%	?	4%	?

Screening results: PubChem BioAssay, National Center for Advancing Translational Sciences (NCATS)
